{"source": "paper PMC7819943", "about": "“Rice protein-binding microarrays: a tool to detect cis-acting elements near promoter regions in rice”", "note": "In all, about 68,000 sequences were measured (“fluorescence intensity (a.u.)”: median about 9,100, highest 2% from about 16,000 on). For the sample, the highest values were picked, then their nearest neighbours and some sequences at random.", "data": [{"target": "OsWRKY34 (Oryza sativa, UniProt Q0JBA9 1-250)", "sequence (Q0JBA9 entry or part of it)": "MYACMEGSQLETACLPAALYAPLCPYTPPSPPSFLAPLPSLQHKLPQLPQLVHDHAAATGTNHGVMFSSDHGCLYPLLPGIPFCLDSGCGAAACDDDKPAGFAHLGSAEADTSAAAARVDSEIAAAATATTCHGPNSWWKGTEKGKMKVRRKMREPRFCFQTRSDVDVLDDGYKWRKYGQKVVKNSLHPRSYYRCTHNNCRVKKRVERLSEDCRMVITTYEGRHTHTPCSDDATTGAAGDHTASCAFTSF", "test": "protein-binding microarray (RPBM); PBS, 2% BSA, 51.3 ng/ul salmon testes DNA, 50 uM zinc acetate, 200 nM TF, 25 C, 1 h; high values mean tight binding", "details": "protein: recombinant; tags: N-terminal polyhistidine and DsRed monomer fusion (pET32a); label: CyDye5-dUTP incorporated in the synthesized complementary strand; 3' TTTTT single-stranded linker to array surface; dsDNA, one strand shown", "how_it_was_run": "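Transcription factors were each fused at the N-terminus to a polyhistidine tag plus DsRed and expressed in E. coli BL21-CodonPlus before Ni–NTA purification. Binding to a double-stranded custom Agilent array was carried out with 200 nM protein at 25 °C for 1 h in PBS, 2% BSA, salmon testes DNA and 50 µM zinc acetate. The binding signal is per-feature fluorescence intensity, in arbitrary units, on an Axon 4000B scanner.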", "values": [{"sequence": "TTCTGGATCTTGACTCTTGACCAGTTCATCCACACGTGTGCGGAGTCACCTAGTGCAG", "binding signal": "8540 fluorescence intensity (a.u.)"}, {"sequence": "ACTCCGGCGGGTTAGGGTTTGGGGTTGGGGTGAGGGTAGGCGGAGTCACCTAGTGCAG", "binding signal": "10900 fluorescence intensity (a.u.)"}, {"sequence": "TCCTCTGTTTTACACTTGCATTCCTATCAGAATCCTATATCGGAGTCACCTAGTGCAG", "binding signal": "9540 fluorescence intensity (a.u.)"}, {"sequence": "CCTATATCATCCTTTGATAAGATCGACTGTTTGCTATTTACGGAGTCACCTAGTGCAG", "binding signal": "9940 fluorescence intensity (a.u.)"}, {"sequence": "TTTGGTTACCGCATTTTTGTGTTCTTCTGTGCAGTTTAGCCGGAGTCACCTAGTGCAG", "binding signal": "8150 fluorescence intensity (a.u.)"}, {"sequence": "TTCAAAATGTTTGACACCATTGACTTTTTAGCATATGTTTCGGAGTCACCTAGTGCAG", "binding signal": "10000 fluorescence intensity (a.u.)"}, {"sequence": "TTCCTATGTTTTTCCTGTGTTTTGTAATTCTCTGTTTTACCGGAGTCACCTAGTGCAG", "binding signal": "10600 fluorescence intensity (a.u.)"}, {"sequence": "TTGTAGTCCGCTGCTTTCCCTTTCTTTTATCTTCTCTTTCCGGAGTCACCTAGTGCAG", "binding signal": "8450 fluorescence intensity (a.u.)"}, {"sequence": "TCCATCAGTTTTGTGAACTCTGTCTGTCACTCGCTCAGCACGGAGTCACCTAGTGCAG", "binding signal": "8940 fluorescence intensity (a.u.)"}, {"sequence": "TCTTTCATACGGAATTCCTTTTCATTATTGGATGCCAGCTCGGAGTCACCTAGTGCAG", "binding signal": "9330 fluorescence intensity (a.u.)"}, {"sequence": "GTCTTCCCCTAGCGCCGCCGCCTCCACCTCCGCCGCCGTCCGGAGTCACCTAGTGCAG", "binding signal": "8700 fluorescence intensity (a.u.)"}, {"sequence": "ATATAGGTTACGGATTTGTCATTGGTCGTTGTATTCTTTTCGGAGTCACCTAGTGCAG", "binding signal": "10600 fluorescence intensity (a.u.)"}, {"sequence": "CTTGGGTTGGGCGGGAACTTGGGGAGGAATTATGGACTATCGGAGTCACCTAGTGCAG", "binding signal": "16800 fluorescence intensity (a.u.)"}, {"sequence": "TGGGGTATGTGTGCTTGGTTATGTGTGCATCTTAGTTATACGGAGTCACCTAGTGCAG", "binding signal": "19300 fluorescence intensity (a.u.)"}, {"sequence": "AGTAGTCTCCGTCTTCGTCCTCTTCCTTCTTGTTTAATAACGGAGTCACCTAGTGCAG", "binding signal": "8930 fluorescence intensity (a.u.)"}, {"sequence": "GAACTAGTCCGCCTAATTGTTGGCTCTCTTATCTCTTCATCGGAGTCACCTAGTGCAG", "binding signal": "12100 fluorescence intensity (a.u.)"}, {"sequence": "ACTCCAGCATGATCCACAACACCACTCACCTCATGATTTTCGGAGTCACCTAGTGCAG", "binding signal": "8770 fluorescence intensity (a.u.)"}, {"sequence": "GTGGGTTCTTTGTGGGGTCTCTTATAGTTTTCACTGCCAGCGGAGTCACCTAGTGCAG", "binding signal": "20500 fluorescence intensity (a.u.)"}, {"sequence": "GGTACTCTCTTCGTTTTTAGTATACGACGCCGTTGACTTTCGGAGTCACCTAGTGCAG", "binding signal": "16000 fluorescence intensity (a.u.)"}, {"sequence": "TTTTTAGGGTGTGGGTATTAGTTGGAAAATACAATAAATGCGGAGTCACCTAGTGCAG", "binding signal": "9530 fluorescence intensity (a.u.)"}, {"sequence": "CCCGTCTCCTCGCCTGCCGATCTCCATCCTGCTAGCAGAGCGGAGTCACCTAGTGCAG", "binding signal": "8930 fluorescence intensity (a.u.)"}, {"sequence": "CATTTTATTGTGAACTTTTTCCTTTTAAACTCGATGTTTACGGAGTCACCTAGTGCAG", "binding signal": "10700 fluorescence intensity (a.u.)"}, {"sequence": "CCTTCGATTGACCTCCTCATCCTCTTCCCCTGCTTTCTTTCGGAGTCACCTAGTGCAG", "binding signal": "9720 fluorescence intensity (a.u.)"}, {"sequence": "CGCATCTCGTTTTCTCTTTATTTGTTTCTTCTTTCGCTTTCGGAGTCACCTAGTGCAG", "binding signal": "13800 fluorescence intensity (a.u.)"}, {"sequence": "TAACAGTTGACACAGGGAGCGGAGGGGCAGCTTGGTCATTCGGAGTCACCTAGTGCAG", "binding signal": "8420 fluorescence intensity (a.u.)"}, {"sequence": "GGAGGTGGGAGTGGGCAGTGGCTCGGCTCGTCGTCCTGGGCGGAGTCACCTAGTGCAG", "binding signal": "8780 fluorescence intensity (a.u.)"}, {"sequence": "GACCTCGCCGTCGCCGTCGCCGCCGCCGCCGCCGCCATGGCGGAGTCACCTAGTGCAG", "binding signal": "9900 fluorescence intensity (a.u.)"}, {"sequence": "TTTCGAAATGTTTGACACTGTTGACTTTTTAGCACATGTTCGGAGTCACCTAGTGCAG", "binding signal": "14200 fluorescence intensity (a.u.)"}, {"sequence": "CGACATCTCTGAAACATTTCTCCTCGACCACGGCAACCCACGGAGTCACCTAGTGCAG", "binding signal": "8630 fluorescence intensity (a.u.)"}, {"sequence": "CTTGGACCCACTTAATATGTTATATGGCTATTTCTAGTCACGGAGTCACCTAGTGCAG", "binding signal": "8220 fluorescence intensity (a.u.)"}, {"sequence": "CGCCGCCGCTCCAGCTCCAGCCGCCCGTGCTCCCTCGCGGCGGAGTCACCTAGTGCAG", "binding signal": "8200 fluorescence intensity (a.u.)"}, {"sequence": "TTCCTGTGTTTTGCAATCCGCTGTTTTACACTTACATTCCCGGAGTCACCTAGTGCAG", "binding signal": "17300 fluorescence intensity (a.u.)"}, {"sequence": "GCCCGGCCCAGTAGATACCACCACCTCACACTCCATTCGCCGGAGTCACCTAGTGCAG", "binding signal": "9860 fluorescence intensity (a.u.)"}, {"sequence": "TCCCGACACCGGCTGTCCACTTCGCTCTGCTCCACGCCGCCGGAGTCACCTAGTGCAG", "binding signal": "8660 fluorescence intensity (a.u.)"}, {"sequence": "GCTTGGTCCATACCTTGTTTTCCTATCATCCACTGTCAATCGGAGTCACCTAGTGCAG", "binding signal": "9390 fluorescence intensity (a.u.)"}, {"sequence": "TTGGTTGGTTGGTTGGTGTTTTGAGGCTTGGGTCGGCTTACGGAGTCACCTAGTGCAG", "binding signal": "17100 fluorescence intensity (a.u.)"}, {"sequence": "GCGGGGCGGTGACAACGACGGCGGTGCGGGGCGGTGGTGACGGAGTCACCTAGTGCAG", "binding signal": "10300 fluorescence intensity (a.u.)"}, {"sequence": "CGCCGTTGACTTTTCATATAATATTTAACAATTCGCTTTACGGAGTCACCTAGTGCAG", "binding signal": "36800 fluorescence intensity (a.u.)"}, {"sequence": "GAGCTTGGGGTTGTGTATGGTGGTGGTGGTGTGGTAGCTACGGAGTCACCTAGTGCAG", "binding signal": "33200 fluorescence intensity (a.u.)"}, {"sequence": "CGCGCTCTGCATGTCGGTCCGTCAACTTGATCGCGATTCTCGGAGTCACCTAGTGCAG", "binding signal": "8590 fluorescence intensity (a.u.)"}, {"sequence": "CTCCTCCCAACTTTCCCCTTTGCTACAGTAGCTCCTTCTTCGGAGTCACCTAGTGCAG", "binding signal": "8100 fluorescence intensity (a.u.)"}, {"sequence": "TCGTGCGTGCGTGAGGGAGGTCGTGGTGGTGGTGGTGGTGCGGAGTCACCTAGTGCAG", "binding signal": "9020 fluorescence intensity (a.u.)"}, {"sequence": "TGTAGTCCCGCGTCGCACGGCATCCGGCCGGCCTCTCCTACGGAGTCACCTAGTGCAG", "binding signal": "8760 fluorescence intensity (a.u.)"}, {"sequence": "ATGAATTAGGTGTGGTTCTCTTTAATCTGTTATTAGTCATCGGAGTCACCTAGTGCAG", "binding signal": "11000 fluorescence intensity (a.u.)"}, {"sequence": "CTCTCTACGGCTAGCTACTCCCATTTGTGGTCAACACCTCCGGAGTCACCTAGTGCAG", "binding signal": "10500 fluorescence intensity (a.u.)"}, {"sequence": "GTGGAGTGCGGTGGACGGAGCGGCGGGGCGGGGCGGTCAGCGGAGTCACCTAGTGCAG", "binding signal": "16700 fluorescence intensity (a.u.)"}, {"sequence": "CTAAATGTTTGACGCCGTTGACTTTTTAAATATGTTTGACCGGAGTCACCTAGTGCAG", "binding signal": "32300 fluorescence intensity (a.u.)"}, {"sequence": "CTCACTTGCATCTTTCCAATATCTTAGTCATTCATTAATACGGAGTCACCTAGTGCAG", "binding signal": "8520 fluorescence intensity (a.u.)"}, {"sequence": "TATAATTTTGTGCTAATATGCATTTTCCTTGTTTTGTTTACGGAGTCACCTAGTGCAG", "binding signal": "11300 fluorescence intensity (a.u.)"}, {"sequence": "GCTTGGGGTGGAATCGCGTGGACAGCGTGGGCCTCAGTCACGGAGTCACCTAGTGCAG", "binding signal": "12000 fluorescence intensity (a.u.)"}, {"sequence": "GACACCGTTGACTTTTTAGCACATGTTTGACCGCTCATCTCGGAGTCACCTAGTGCAG", "binding signal": "32800 fluorescence intensity (a.u.)"}, {"sequence": "ACTTTATTACACACATAAACTTTCAACTTTACCGTCACATCGGAGTCACCTAGTGCAG", "binding signal": "9420 fluorescence intensity (a.u.)"}, {"sequence": "GTGTCGGCGGAGGGGCGCGCGGCGGGGTCGGCGGAGGCGCCGGAGTCACCTAGTGCAG", "binding signal": "8590 fluorescence intensity (a.u.)"}, {"sequence": "GGGGTGGACTGGGGTGTTTGGCTGCGTGAGTGCGGAGCGGCGGAGTCACCTAGTGCAG", "binding signal": "8920 fluorescence intensity (a.u.)"}]}]}
